Source: PubChem
tim10-1 inh: growth inhibitors of tim10-1 mutant yeast, primary screen, luminescence, uHTS. S. cerevisiae tim10-1 ts strain growth, BacTiter-Glo, 24 h. hit rate 2.2% among 330,000. inhibition, % at 20 µM;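 active means inhibition of at least 40%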;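 further: mutant grown at 25 °C; 0% = DMSO wells with yeast and 100% = wells holding no yeast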
SKKanGAS inh: S. pyogenes SKKanGAS growth inhibitors in kanamycin, primary screen, streptokinase expression inhibitor project, SKKanGAS strain, BacTiter-Glo luminescence | 6 h | inhibition, % at 7.5 µM | hit rate 1.3% among 300,000 | AID 1662, 2009;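 active means mean replicate score, as percent of positive control median, at least 50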;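 further: strain carries kanamycin resistance gene driven by streptokinase promoter and grows in 40 µg/ml kanamycin; loss of luminescence reflects streptokinase promoter inhibition or plain growth inhibition; 0% = median of DMSO wells and 100% = positive control at its reference dose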
NALP3 yeast inh: NALP3 inflammasome inhibitors in reconstituted yeast, primary screen, luminescence, uHTS | Yeast reconstituted NLRP3/ASC/caspase-1, beta-gal luminescence, 24 h | inhibition, % at 10 µM | hit rate 0.39% among 330,000 | AID 2825, 2010;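 active means inhibition of 50% or more; inactive means inhibition below 50%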;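 further: plate controls were induced DMSO wells for no effect and uninduced yeast grown without galactose for full effect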
TIM10 inh: growth inhibitors of isogenic TIM10 control yeast, primary screen, counter-screen for tim10-1 yeast inhibitor project, luminescence, uHTS; S. cerevisiae TIM10 strain growth, BacTiter-Glo luminescence, 24 h; inhibition, % at 10 µM; hit rate 1.4% among 330,000;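 active means inhibition of 40% or more at the single tested concentration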;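 further: wild-type TIM10 isogenic control strain grown at permissive 25 °C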
tim23-1 inh: growth inhibitors of tim23-1 mutant yeast, primary screen, luminescence, uHTS | S. cerevisiae tim23-1 growth, BacTiter-Glo luminescence, 24 h | inhibition, % at 20 µM | hit rate 1.3% among 330,000 | AID 463212, 2010;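 active means growth inhibition of the mutant yeast at or above 50%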;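 further: temperature-sensitive mutant grown at 25 °C; plate controls were DMSO-treated mutant yeast for no effect and medium wells lacking yeast for full effect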
PfHsp90 set2: growth inhibition of PfHsp90-expressing yeast, primary screen, antimalarial PfHsp90 inhibitor project, S. cerevisiae, BacTiter-Glo luminescence, single point, set 2; BacTiter-Glo ATP, 48 h; yeast lacking PDR1 and PDR3 efflux regulators; inhibition, % at 9.4 µM; hit rate 0.32% among 310,000;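 active means every replicate shows inhibition above about 80%, whatever the replicate mean, limit read from the data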;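 further: 0% = DMSO neutral controls and 100% = 20 µM radicicol positive controls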
* = called active by the depositor; x = not tested or not shown. Rows were chosen to be rich in hits. Some 4.5% of all compounds tested hit in one or more screens of this group.

SMILES	tim10-1 inh	SKKanGAS inh	NALP3 yeast inh	TIM10 inh	tim23-1 inh	PfHsp90 set2
CC(=O)Nc1ccc2nc(-c3ccc(Br)o3)[nH]c2c1	-26	3	7	5	0	9
C#C[C@]1(O)CC[C@H]2[C@@H]3CCc4cc(OC5CCCC5)ccc4[C@H]3CC[C@@]21C	17	103*	17	12	27	-13
Nc1c(N(CCC2=CCCCC2)C(=O)C2CC2)c(=O)[nH]c(=O)n1Cc1ccccc1	3	-1	0	4	9	-6
Cc1nn(-c2nc3ccccc3[nH]2)c(N)c1-c1ccccc1	6	87*	46	26	22	4
Cc1ccc2[nH]c(C(=O)N/N=C/c3ccccc3O)c(C)c2c1	-15	101*	15	7	2	-17
Cc1ccc(NC(=O)CN(C)C(=O)COc2cccc3ccc(C)nc23)cc1	5	x	9	3	-4	38
CC(=O)c1ccc(NC(=S)N2CCN(c3cccc(Cl)c3)CC2)cc1	-24	35	22	-31	-22	-25
O=c1c(Br)ccc(Br)cc1Br	x	x	x	x	x	120*
C[C@H](NC(=O)c1nc[nH]c1C(=O)N1CCNCC1)C(=O)OC(C)(C)C	-18	-2	13	-3	-12	5
O=C1N/C(=N/NC(=O)c2cccc3ccccc23)S/C1=C\c1ccccc1OCc1ccccc1	x	x	x	x	x	7
O=C(COc1ccc(Cl)cc1Cl)Nc1cccc(-c2ccc(N3CCOCC3)nn2)c1	-7	4	20	6	6	-10
COc1ccc(C(=O)NC(=S)NNC(=O)c2c(-c3ccccc3)noc2C)cc1OC	7	91*	6	20	-9	22
COc1ccc(C(NC(C)=O)c2cc(Cl)c3cccnc3c2O)cc1 (stereo not given)	36	53*	31	-5	46	-103
CN1CCN(c2nc(-c3cccnc3)nc3ccccc23)CC1	9	-2	16	-1	10	-16
COc1ccc(OCC(=O)NC(=S)Nc2ccc(N3CCOCC3)c(Cl)c2)cc1	30	68*	18	25	16	x
O=C(COc1ccc(Cl)cc1)NC1=NN(c2ccccc2)C(=O)C1	23	62*	28	6	23	125*
COc1cccc(NC(=O)CN(C)C(=O)/C=C/c2cn(-c3ccccc3)nc2-c2ccc(C)cc2)c1	-5	24	29	7	5	x
CCN(CC)C(=O)C1CCN(S(=O)(=O)c2ccc3c(c2)CCCN3C(=O)C2CCC2)CC1	5	0	9	3	-4	-1
OC(c1cccc(Cl)c1)c1nccc2ccccc12 (stereo not given)	3	7	11	-4	12	-11
Cc1ccc(C)c(-c2nnc(NC(=O)COc3ccccc3)o2)c1	6	105*	41	4	29	-18
COc1cccc(NC(=O)c2ccc3c(c2)C(=O)N(CC2CCCO2)C3=O)c1 (stereo not given)	-8	6	16	5	3	9
O=C(Nc1nc2cc3c(cc2s1)OCCO3)c1cccs1	10	22	33	24	37	56
CC(=O)OCCNc1cc(Sc2nc3ccccc3[nH]2)c2nonc2c1[N+](=O)[O-]	x	53*	x	x	x	1
COc1ccccc1C(=O)NNC(=O)C(=O)Nc1ccc(C)c(Cl)c1	-27	98*	19	-1	-14	-30
CCOC(=O)c1c(NS(=O)(=O)c2ccc(Br)cc2)sc2c1CCC2	35	79*	-2	25	31	-26
SMILES	tim10-1 inh	SKKanGAS inh	NALP3 yeast inh	TIM10 inh	tim23-1 inh	PfHsp90 set2
O=C1NC(=S)S/C1=C\c1cc2ccccc2nc1N1CCCCC1	6	41	34	36	38	108*
Cc1onc(-c2ccccc2)c1C(=O)NC(=S)NNC(=O)c1ccco1	18	78*	15	6	-3	17
CCc1ccc(/C=C2\SC(=S)N(CCCC(=O)Nc3ccccc3C(=O)O)C2=O)cc1	32	66*	20	13	40	-13
COc1cc(OC)c(OC)cc1/C=C1\CC(C)C/C(=C\c2cc(OC)c(OC)cc2OC)C1=O (stereo not given)	x	56*	x	x	x	-7
CC(C)CCNC(=O)c1cccc(C(=O)NCCC(C)C)c1	18	2	14	0	9	4
CC(C)C[C@H](NC(=O)c1[nH]cnc1C(=O)N[C@@H](C)C(=O)OC(C)(C)C)C(=O)OCc1ccccc1	23	73*	9	30	29	-14
Cc1ccc(C)c(-c2nnc(NC(=O)c3ccc([N+](=O)[O-])o3)o2)c1	6	80*	18	-10	16	-25
Cc1ccc(OCC(=O)NNC(=S)NC(=O)c2cccs2)c(C)c1	-7	87*	35	-12	-43	-86
CCc1nc2ccccc2c(C(=O)OCc2nc3ccccc3c(=O)[nH]2)c1C	-2	x	12	-3	13	4
Cc1ccc(S(=O)(=O)N(C)C)cc1NC(=S)NC(C)CCCC(C)C (stereo not given)	15	-2	9	13	19	10
CCOC(=O)C1=CN(Cc2ccco2)S(=O)(=O)NC1c1ccc(Br)cc1F (stereo not given)	20	x	x	-11	45	-7
CC(C)C[C@H](NC(=O)c1[nH]cnc1C(=O)N[C@@H](C)C(=O)OCc1ccccc1)C(=O)OCc1ccccc1	13	x	8	16	28	-3
COc1ccc(S(=O)(=O)NCC2CCCN(Cc3ccc(OC)cc3F)C2)cc1 (stereo not given)	-1	82*	4	3	-6	14
CO[C@H]1C=CO[C@@]2(C)Oc3c(C)c(O)c4c(O)c(c5c(nc6cc(C)ccn65)c4c3C2=O)NC(=O)C(C)=CC=C[C@H](C)[C@H](O)[C@@H](C)[C@@H](O)[C@@H](C)[C@H](OC(C)=O)[C@@H]1C	15	105*	19	6	7	x
O=C(O)c1cccc(Nc2ncnc3c2cnn3-c2ccccc2)c1	-5	3	12	0	4	-10
O=c1[nH]c(-c2ccccn2)nc2sc(-c3ccccc3)cc12	x	96*	x	x	x	59
COc1cc([N+](=O)[O-])cc(/C=N/NC(=O)c2cc(-c3ccccc3)nc3ccccc23)c1O	28	95*	-23	11	16	15
